According to PubChem BioAssay:
Calls of active or inactive are those of the source.

How the values were obtained:
[1] = target: Albumin (Bos taurus) (UniProt P02769); test: bovine serum albumin binders on microarray, profiling panel, artefact control for SMM control protein annotation, biochemical, small-molecule microarray, Alexa647 label, 635/667 nm fluorescence (AID 1118); conditions: BSA-A647 binding, fluorescence 635 nm, higher = more signal;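 further: score merges 667 nm emission intensity and signal-to-noise per printed compound spot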
Albumin (Bos taurus), sequence (P02769 whole entry, looked up): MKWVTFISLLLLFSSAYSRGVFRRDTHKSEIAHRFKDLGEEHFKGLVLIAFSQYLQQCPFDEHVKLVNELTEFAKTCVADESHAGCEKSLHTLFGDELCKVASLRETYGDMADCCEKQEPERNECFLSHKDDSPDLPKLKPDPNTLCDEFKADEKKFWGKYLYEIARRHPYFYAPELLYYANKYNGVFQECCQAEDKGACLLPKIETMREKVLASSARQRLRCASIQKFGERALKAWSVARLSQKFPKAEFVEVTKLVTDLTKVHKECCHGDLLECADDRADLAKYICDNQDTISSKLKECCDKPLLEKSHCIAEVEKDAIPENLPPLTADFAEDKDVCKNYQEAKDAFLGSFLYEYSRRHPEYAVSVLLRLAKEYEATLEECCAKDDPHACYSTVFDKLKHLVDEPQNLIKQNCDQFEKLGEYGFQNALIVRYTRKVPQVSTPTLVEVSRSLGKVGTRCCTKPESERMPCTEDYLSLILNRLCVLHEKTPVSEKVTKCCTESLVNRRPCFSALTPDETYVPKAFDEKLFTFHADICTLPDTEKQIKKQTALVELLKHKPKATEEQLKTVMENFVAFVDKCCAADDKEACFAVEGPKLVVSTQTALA

[2] = small-molecule microarray binders of probe aXIP, primary screen, biochemical, NeuroSMM set, 635/667 nm fluorescence (AID 1119); conditions: higher = more signal, called active from +8 up or from −8 down;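 further: probe is the protein aXip251-270 applied at 1 µg/mL to compound-printed slides; binding of probe to printed compounds measured as 667 nm fluorescence plus signal to noise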
[3] = small-molecule binders of probe aNOTCH3, primary screen, biochemical, small-molecule microarray, 635/667 nm fluorescence (AID 1120); conditions: higher = more signal;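 further: probe is a biotin-tagged antibody raised against NOTCH3 rather than NOTCH3 protein; score merges spot fluorescence near 667 nm with spot signal to noise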
[4] = small-molecule binders of probe aNOTCH2, primary screen, biochemical, small-molecule microarray, 635/667 nm fluorescence (AID 1121); conditions: higher = more signal;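 further: score merges feature fluorescence read at 667 nm with its signal to noise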
[5] = target: Carbonic anhydrase 2 (Homo sapiens) (UniProt P00918); test: CAII small-molecule binders, profiling panel, biochemical, small-molecule microarray, Alexa647-labelled CAII (AID 1122); conditions: CAII-A647 binding fluorescence, higher = more signal
[6] = COS7 lysate on small-molecule microarray, probe aHis, 635 nm (AID 1123); conditions: COS7 cell lysate, fluorescence, higher = more signal;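 further: z-score combines 667nm fluorescence intensity with signal-to-noise per printed compound spot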
[7] = compound binding in COS7 lysate, probe aLAP1, primary screen, cell lysate, small-molecule microarray (AID 1124); conditions: probe aLAP1, fluorescence, higher = more signal;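 further: lysate comes from COS7 cells expressing LAP1 and is applied at 0.3 µg/mL; score merges spot fluorescence near 667 nm with signal-to-noise over triplicate slides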
[8] = system: Sam68 (KHDRBS1); test: Sam68 small-molecule binders, primary screen, biochemical, small-molecule microarray, 635 nm fluorescence (AID 1125); conditions: small-molecule microarray binding, higher = more signal;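 further: score merges 667 nm channel intensity with signal to noise over triplicate slides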
[9] = system: Chordin-like protein 2 (CHRDL2); test: CHRDL2 small-molecule binders, primary screen, biochemical, small-molecule microarray, 635 nm fluorescence (AID 1126); conditions: small-molecule microarray binding, fluorescence 635 nm; higher = more signal;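 further: printed compound slides probed with Chrdl2 protein at 4 µg/mL for 1 h at 4 C; score merges 667 nm emission intensity with signal to noise over three replicate slides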
[10] = target: Concanavalin-A (Canavalia ensiformis) (UniProt P02866); test: ConA small-molecule binders, primary screen, artefact control for SMM control protein annotation, biochemical, small-molecule microarray, Alexa647 label, 635 nm (AID 1127); conditions: ConA-A647 binding fluorescence, higher = more signal;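 further: z combines 667 nm emission intensity with signal-to-noise across three replicate slides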
Concanavalin-A (Canavalia ensiformis), sequence (P02866 whole entry, looked up): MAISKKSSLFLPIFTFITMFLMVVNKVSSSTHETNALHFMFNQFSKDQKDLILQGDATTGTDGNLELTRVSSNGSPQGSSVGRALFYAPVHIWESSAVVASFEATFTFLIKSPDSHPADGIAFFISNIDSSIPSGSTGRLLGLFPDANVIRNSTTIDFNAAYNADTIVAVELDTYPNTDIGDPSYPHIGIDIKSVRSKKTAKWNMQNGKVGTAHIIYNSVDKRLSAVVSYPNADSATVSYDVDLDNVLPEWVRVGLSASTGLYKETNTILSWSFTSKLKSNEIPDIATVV

[11] = anti-His antibody binders, primary screen, artefact control for SMM control protein annotation, biochemical, small-molecule microarray, 635 nm fluorescence (AID 1128); conditions: anti-His Alexa647 antibody binding, higher = more signal;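 further: score merges feature fluorescence with signal-to-noise for each printed compound spot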
[12] = system: Human papillomavirus type 1a E7 protein (residues 1-88); test: HPV1a E7 small-molecule binders, primary screen, biochemical, small-molecule microarray, residues 1-88, 635 nm (AID 1129); conditions: small-molecule microarray binding, fluorescence 635 nm; higher = more signal
[13] = target: Focal adhesion kinase 1 (Homo sapiens) (UniProt Q05397); test: small-molecule microarray binders of FAK, primary screen, biochemical, 635/667 nm fluorescence, BSA, DTT (AID 1130); conditions: PTK2 binding, 635 nm fluorescence, higher = more signal;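 further: composite of spot emission at 667 nm and signal to noise over triplicate slides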
Focal adhesion kinase 1 (Homo sapiens), sequence (Q05397 whole entry, looked up): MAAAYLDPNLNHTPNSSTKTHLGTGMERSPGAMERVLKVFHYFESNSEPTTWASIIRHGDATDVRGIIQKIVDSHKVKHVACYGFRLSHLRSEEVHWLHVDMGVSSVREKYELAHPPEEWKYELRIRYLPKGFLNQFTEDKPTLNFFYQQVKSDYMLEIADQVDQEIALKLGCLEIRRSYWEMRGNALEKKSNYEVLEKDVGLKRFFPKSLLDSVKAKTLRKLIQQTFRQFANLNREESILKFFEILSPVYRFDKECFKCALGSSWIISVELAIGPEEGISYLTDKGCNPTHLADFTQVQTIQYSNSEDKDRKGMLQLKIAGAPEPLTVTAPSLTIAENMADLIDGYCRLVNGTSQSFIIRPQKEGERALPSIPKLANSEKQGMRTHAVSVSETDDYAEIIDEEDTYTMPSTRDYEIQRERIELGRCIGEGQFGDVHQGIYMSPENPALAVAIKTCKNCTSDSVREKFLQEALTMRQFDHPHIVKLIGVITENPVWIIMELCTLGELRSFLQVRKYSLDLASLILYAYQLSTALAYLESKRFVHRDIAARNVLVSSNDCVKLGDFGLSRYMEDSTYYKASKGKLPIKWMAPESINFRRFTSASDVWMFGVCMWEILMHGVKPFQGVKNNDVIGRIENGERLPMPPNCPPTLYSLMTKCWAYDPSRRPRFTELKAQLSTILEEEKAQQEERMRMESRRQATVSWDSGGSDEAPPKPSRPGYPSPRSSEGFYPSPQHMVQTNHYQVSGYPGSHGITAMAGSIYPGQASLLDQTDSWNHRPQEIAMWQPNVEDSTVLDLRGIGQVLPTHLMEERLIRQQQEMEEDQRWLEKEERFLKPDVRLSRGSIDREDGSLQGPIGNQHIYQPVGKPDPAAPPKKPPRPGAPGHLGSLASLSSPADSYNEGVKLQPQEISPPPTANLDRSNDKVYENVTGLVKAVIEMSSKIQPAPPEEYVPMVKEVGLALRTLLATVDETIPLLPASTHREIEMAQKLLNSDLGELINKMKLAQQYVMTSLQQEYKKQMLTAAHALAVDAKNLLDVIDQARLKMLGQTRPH

[14] = system: Fibrinogen (Alexa647-labelled); test: fibrinogen binders on compound microarrays, profiling panel, artefact control for SMM control-protein annotation, biochemical, small-molecule microarray, 635/667 nm fluorescence (AID 1131); conditions: fibrinogen-A647 binding fluorescence, higher = more signal;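 further: z-score merges 667 nm fluorescence with per-spot signal-to-noise over triplicate slides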
[15] = target: Follistatin (Homo sapiens) (UniProt P19883); test: follistatin binders on small-molecule microarrays, primary screen, biochemical, small-molecule microarray, 635/667 nm fluorescence (AID 1132); conditions: FST binding, 635 nm fluorescence, higher = more signal
Follistatin (Homo sapiens), sequence (P19883 whole entry, looked up): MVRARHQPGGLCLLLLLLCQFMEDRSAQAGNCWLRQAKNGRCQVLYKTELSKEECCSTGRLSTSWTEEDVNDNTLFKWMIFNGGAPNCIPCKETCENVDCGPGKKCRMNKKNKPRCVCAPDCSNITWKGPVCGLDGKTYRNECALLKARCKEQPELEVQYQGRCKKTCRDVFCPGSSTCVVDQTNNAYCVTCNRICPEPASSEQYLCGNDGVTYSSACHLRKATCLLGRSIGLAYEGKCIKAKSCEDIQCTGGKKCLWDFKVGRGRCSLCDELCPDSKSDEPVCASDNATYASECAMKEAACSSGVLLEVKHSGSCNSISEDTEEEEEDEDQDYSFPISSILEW

[16] = target: Fibroblast growth factor 2 (Homo sapiens) (UniProt P09038); test: FGF2 binders on small-molecule microarrays, primary screen, biochemical, small-molecule microarray, 635/667 nm fluorescence (AID 1133); conditions: small-molecule microarray binding, FGF2, fluorescence 635/667; higher = more signal
Fibroblast growth factor 2 (Homo sapiens), sequence (P09038 whole entry, looked up): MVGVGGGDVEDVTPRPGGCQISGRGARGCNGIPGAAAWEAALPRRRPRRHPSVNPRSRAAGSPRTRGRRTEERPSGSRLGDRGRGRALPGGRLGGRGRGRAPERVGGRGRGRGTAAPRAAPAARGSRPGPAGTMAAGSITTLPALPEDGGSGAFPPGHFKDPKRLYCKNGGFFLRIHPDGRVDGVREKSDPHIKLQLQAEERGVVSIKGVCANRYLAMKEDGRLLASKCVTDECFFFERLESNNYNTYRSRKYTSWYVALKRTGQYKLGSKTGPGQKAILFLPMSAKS

[17] = mitochondrial membrane potential change in A549 cells, profiling panel, cell-based, JC-1 fluorescence, basal, 24 h, 100 nL (AID 1138); conditions: higher = more signal;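 further: A549 lung adenocarcinoma cells under basal conditions with no added stimulus; test concentration not given here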
[18] = system: Lefty1; test: Lefty1 binders on small-molecule microarrays, primary screen, biochemical, small-molecule microarray, 635/667 nm fluorescence (AID 1139); conditions: small-molecule microarray binding, fluorescence 635/667; higher = more signal
[19] = system: wheat germ agglutinin (Triticum aestivum), Alexa647-labelled; test: wheat germ agglutinin binders on compound microarrays, profiling panel, artefact control for SMM control-protein annotation, biochemical, small-molecule microarray, 635/667 nm fluorescence (AID 1140); conditions: WGA-A647 binding, 635 nm fluorescence, higher = more signal;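 further: score merges 667 nm feature emission with signal to noise over triplicate slides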
[20] = target: Luciferin 4-monooxygenase (Photinus pyralis) (UniProt P08659); test: firefly luciferase enzyme inhibitors, primary screen, biochemical, luminescence, purified enzyme, 2006 set (AID 1141); conditions: SteadyGlo luminescence, 30 min, higher = more signal, called active from +8 up or from −8 down;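 further: cell-free assay with purified firefly luciferase at 100 ng per well in PBS; test concentration not given here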
Luciferin 4-monooxygenase (Photinus pyralis), sequence (P08659 whole entry, looked up): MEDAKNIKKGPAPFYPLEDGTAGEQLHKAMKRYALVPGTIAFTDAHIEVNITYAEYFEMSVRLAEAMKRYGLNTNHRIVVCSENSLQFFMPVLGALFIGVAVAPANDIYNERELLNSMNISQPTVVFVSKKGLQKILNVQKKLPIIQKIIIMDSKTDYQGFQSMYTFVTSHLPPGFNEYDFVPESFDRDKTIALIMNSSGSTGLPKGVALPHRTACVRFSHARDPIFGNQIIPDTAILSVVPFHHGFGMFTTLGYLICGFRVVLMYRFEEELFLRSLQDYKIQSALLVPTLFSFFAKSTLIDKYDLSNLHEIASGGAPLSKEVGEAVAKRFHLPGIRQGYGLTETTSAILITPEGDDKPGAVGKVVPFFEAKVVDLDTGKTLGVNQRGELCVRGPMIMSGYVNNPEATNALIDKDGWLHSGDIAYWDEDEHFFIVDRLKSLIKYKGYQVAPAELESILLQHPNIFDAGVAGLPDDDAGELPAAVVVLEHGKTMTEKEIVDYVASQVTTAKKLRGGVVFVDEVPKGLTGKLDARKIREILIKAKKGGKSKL

For `C=CC[C@@H]1C=C[C@H](ON=C(C)CCC(=O)OC[C@H]2O[C@H](c3ccccc3)C=C[C@@H]2Oc2ccc(OC)cc2)[C@@H](CO)O1`, the composite z-score [1] was -0.1, the composite Z-score [2] was 0.741 (inactive) and the composite z-score [3] was -0.171. For the same compound, the composite z-score [4] was -0.177, the composite z-score [5] was -0.273 and the composite z-score [6] was 0.342. For the same compound, the composite z-score [7] was -0.0007, the composite z-score [8] was 0.144 and the composite z-score [9] was -0.0018. For the same compound, the composite z-score [10] was -0.152, the composite z-score [11] was 0.14 and the composite z-score [12] was -0.214. It also gave a composite z-score [13] of 0.261, a composite z-score [14] of -1.43 and a composite z-score [15] of -0.398. The composite z-score [16] was 0.121, the z-score [17] was -0.217 and the composite z-score [18] was 0.443. For the same compound, the composite z-score [19] was 0.104 and the z-score [20] was -0.506 (inactive).

With `Cc1cc2c(nc1C)CCCN2CC(O)CN1CCCc2nc(C)c(C)cc21` the composite z-score [1] was -0.293, the composite Z-score [2] was 2.34 (inactive) and the composite z-score [3] was 0.308. It also gave a composite z-score [4] of 0.054, a composite z-score [5] of 0.798 and a composite z-score [6] of 1.21. For the same compound, the composite z-score [7] was 0.446, the composite z-score [8] was 0.651 and the composite z-score [9] was 0.633. For the same compound, the composite z-score [10] was 0.879, the composite z-score [11] was 1.92 and the composite z-score [12] was -0.0317. The composite z-score [13] was 0.281, the composite z-score [14] was -0.575 and the composite z-score [15] was 0.817. It also gave a composite z-score [16] of 1.06, a z-score [17] of -0.685 and a composite z-score [18] of 0.454. For the same compound, the composite z-score [19] was 0.562 and the z-score [20] was 0.723 (inactive).
